PubChem BioAssay AID504891 (National Center for Advancing Translational Sciences (NCATS), 2011)
Hit rate of the full screen: of about 390,000 compounds, about 35 (0.009%) were called active. Inconclusive results (about 6%) are left out. Calls come from the whole dose curve; as a rule, active = well fitted inhibition curve with a large enough effect in the polarisation, with a control signal flat (not every such curve was filed as active); inconclusive = small, poorly fitted or top-dose-only effect, or effect the other way, or a change in a side signal; inactive = no such curve, though single readings can be large or run the other way; the % refers to the polarisation. Shown is part of a subset that was picked to be rich in actives.

Molecular target: Peptidyl-prolyl cis-trans isomerase NIMA-interacting 1 (Homo sapiens) (UniProt Q13526)
Test: qHTS Assay to Find Inhibitors of Pin1
Conditions: Pin1 FP peptide displacement, HiFluor488, 10 min; series mostly up to 115 µM
From the text: NIH Molecular Libraries Probe Production Network [MLPCN]
NIH Chemical Genomics Center [NCGC]
The unique chemical properties of Pro allow for the adoption of two completely distinct amide bond conformations (cis and trans). Peptidyl-prolyl cis/trans isomerases (PPIases) are evolutionary conserved enzymes that catalyze cis/trans isomerization of peptidyl-prolyl peptide bonds. Distinct from all other PPIases such as cyclophilins and FK506-binding proteins (FKBPs), Pin1 binds a subset of phos.Ser/Thr-Pro-containing proteins using its protein-targeting WW domain and isomerizes only specific phos.Ser/Thr-Pro bonds, which cannot be effectively catalyzed by other known PPIases.
Pin1-catalyzed conformational regulation can control a spectrum of activities of many key regulators in diverse cellular processes such as cell growth, genotoxic and other stress responses, immune response, germ cell development, neuronal differentiation and survival. Pin1 has emerged as a novel molecular timer that modulates its multiple targets at various steps of a given cellular process to synergistically control the amplitude and duration of a cellular response or process. Importantly, Pin1 is tightly regulated by multiple levels and its deregulation has an important role in a growing number of pathological conditions, including cancer, Alzheimer's disease, aging, asthma and microbial infection, providing a potentially new therapeutic option.
The goal of this screen is to find small-molecule inhibitors of Pin1 using a fluorescence polarization competition assay. A HiFluor-488-labeled peptide binds to the active site of Pin1 and can be displaced by compounds. Compounds were screened as a concentration-titration series that ranged from 57 uM to 0.7 nM.
NCGC Assay Protocol Summary:
Pin1 (0.6 uM) was dispensed into black, solid 1536-well plates at 2 uL/well in 10 mM HEPES (pH 7.5), 10 mM NaCl, 0.01% Tween20, 1 mM DTT, and 1% glycerol. Then, 23 nL of compounds or DMSO were delivered to each well using a pin tool. Two uL of Pin1-1b-HiFluor488 peptide (10 mM HEPES (pH 7.5), 10 mM NaCl, 0.01% Tween20, 1 mM DTT, and 1% glycerol, 0.02 uM Pin1-1b-HiFluor488) was then dispensed, and plates were incubated at room temperature for 10 min. The plates were measured on a ViewLux plate reader for fluorescence polarization signal using a 480/20 nM nm excitation filter and 540/25 nM nm S and P emission filters with a 20 second exposure. The %Activity was determined from the corrected fluorescence polarization values. Unlabeled Pin1-1c peptide was used as a control (3.5 mM two-fold serial; 20 uM final concentration) along with a 1x (0.3 uM) and 0x (no-enzyme) Pin1 enzyme control to normalize %Activity of identified inhibitors; 0x enzyme values corresponded to 100%Activity (full inhibition), while 1x Pin1 enzyme values were used to normalize 0%Activity (no inhibition).
Concentration-response curves were fitted to the signals arising from the resulting fluorescence polarization. The concentration-effect curves were then classified based on curve quality (r2), response magnitude and degree of measured activity, and compounds were subsequently categorized based on their curve class.
Keywords: Peptidyl prolyl isomerase, Pin1, fluorescence polarization, MLSMR, MLPCN, NIH Roadmap, qHTS, NCGC

Sequence of Peptidyl-prolyl cis-trans isomerase NIMA-interacting 1 (Homo sapiens) (Q13526 whole entry, looked up): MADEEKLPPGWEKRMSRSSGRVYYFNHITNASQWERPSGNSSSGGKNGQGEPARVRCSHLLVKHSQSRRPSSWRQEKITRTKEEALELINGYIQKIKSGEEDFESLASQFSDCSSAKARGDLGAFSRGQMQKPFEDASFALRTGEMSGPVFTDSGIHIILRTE

activity, negative = inhibition, inactive:
COc1ccc(CC(=O)N2CC(=O)Nc3ccc(Br)cc3C2c2ccc(F)cc2)cc1OC (stereo not given)
Cc1noc(C)c1-c1ccc2ncnc(NCc3ccc(F)c(F)c3)c2c1
CCc1ccccc1NC(=O)N1CCC2(CC1)Oc1ccccc1C(=O)N2Cc1ccccc1F
Cc1cc(C(=O)OCC(=O)N2C(C)CCCC2C)c2ccccc2n1 (stereo not given)
O=C(CSc1nc(-c2cccc(F)c2)[nH]c1-c1ccccc1)Nc1ccc2c(c1)OCO2
CCCCn1c(=O)c2oc3ccccc3c2n(CC(=O)Nc2ccccc2OC)c1=O
COc1ccccc1/C=C/c1nc(C#N)c(NC(C)c2ccccc2)o1 (stereo not given)
CN1CCOc2cc(S(=O)(=O)N3CCN(S(=O)(=O)c4c(F)cccc4F)CC3)cnc21
Cc1cc(C)cc(NC(=O)CSc2nc(=O)n(CCN3CCOCC3)c3c2CCC3)c1
O=C1NS(=O)(=O)c2ccccc21
Cc1cccc(N2CCN(S(=O)(=O)c3ccc4[nH]c5c(c4c3)CCCCC5)CC2)c1C
CC(=O)OCC(NC(=O)C(Cc1ccccc1)NC(=O)OC(C)(C)C)C1OC(n2ccc(=O)[nH]c2=O)C(OC(C)=O)C1OC(C)=O (stereo not given)
CCOc1ccc(NC(=O)C(=O)NCCc2csc3nc(-c4ccccc4F)nn23)cc1
CCCN1CCC(=O)N(C(CSc2ccc(C)cc2)Cc2ccccc2)CC1 (stereo not given)
O=C(O)c1ccc2c(c1)N(Cc1ccc(F)cc1)C(=O)c1ccccc1S2=O (stereo not given)
Cc1cccc(C(=O)NCCc2nc3ccccc3n2Cc2ccccc2Cl)c1
O=S(=O)(c1ccc2c(c1)OCCO2)N1CCN(S(=O)(=O)c2cc(F)ccc2F)CC1
COc1ccc(N2CCN(S(=O)(=O)c3ccc4c(c3)CC(=O)N4)CC2)cc1
COc1ccc(OCc2ccc(-c3nc(C#N)c(N4CCN(c5ccccc5)CC4)o3)o2)cc1
COc1cccc(C(=O)NC2CCN(C#N)CC2)c1
Cc1ccc(-c2nc3ccccn3c2Nc2ccc(F)cc2)o1
CCCN1CCC(=O)N(C(CSc2ccc(OC)cc2)Cc2ccccc2)CC1 (stereo not given)
Cc1cc2c(s1)c1cnn(Cc3cc(F)c(Cl)cc3Cl)c(=O)c1n2C
COc1cc(OC)c(NC(=O)c2nc(-c3ccncc3)no2)cc1Cl
O=c1c2ccccc2nc2sc(Nc3ccc(Oc4ccccc4)cc3)nn12
Cc1ccccc1CNC(=O)C(=O)NCC(c1cccs1)S(=O)(=O)c1cccs1 (stereo not given)
COc1ccc(C2Nc3ccccc3C(=O)N2Cc2ccc(CNC(=O)CO)cc2)cc1COc1ccc(NC(C)=O)cc1 (stereo not given)
CNC(=O)CN1C(=O)c2cccnc2Sc2ccccc21
CC(CNC(=O)c1nnc(Cc2cccc(F)c2)o1)c1ccccc1 (stereo not given)
CCOC(=O)C1CCN(C(=O)CSc2c3c(nc4ccc(Cl)cc24)CCCC3)CC1
NC(=O)C1CCN(C(=O)c2cccc(NC(=O)c3nsc4ccccc34)c2)CC1
Oc1ccc(Br)cc1C1C=C(c2ccc3c(c2)OCO3)NC(c2ccc(Cl)cc2)N1 (stereo not given)
Cc1c(Cl)cccc1NC(=O)CCS(=O)(=O)c1ccc2c(c1)oc(=O)n2C
COc1cccc(C2C(C(=O)Nc3ccc(C)cc3C)=C(C)Nc3c(C(=O)Nc4ccccc4)cnn32)c1 (stereo not given)
Cc1ccccc1CN1CCC(CNC(=O)c2cc3ccc4cccnc4c3[nH]2)CC1
CCCc1cc(=O)n2[nH]c(NCc3ccc(CC)cc3)nc2n1
O=C1CCCC2=C1[C@@]1(CCC(c3ccccc3)C1)N=C(Nc1nc3ccccc3o1)N2 (stereo not given in full)
CN(Cc1cncn1C)c1ncnc2ccc(-c3ccc4c(c3)OCO4)cc12
Cc1noc(C)c1-c1ccc2ncnc(NCc3ccc4[nH]ccc4c3)c2c1
CCCC(=O)Nc1cc(C(=O)NCc2ccc(OC)cc2)ccc1S(=O)(=O)c1ccc(Cl)cc1
O=C(NC1CC(=O)N(c2ccc(F)cc2)C1)c1ccc(S(=O)(=O)N2CCCC2)cc1 (stereo not given)
O=C(NCc1ccccn1)[C@]1(C(F)(F)F)C[C@H](CCc2ccccc2)CCCO1
CC(=O)c1sc(N2C(=O)c3oc4ccccc4c(=O)c3C2c2ccc(C)cc2)nc1C (stereo not given)
CC(C)(C)c1ccc(C(=O)NCC(c2ccc(Cl)cc2)N2CCOCC2)cc1 (stereo not given)
COc1ccc(NC(=O)CCc2nnc3n(CC(C)C)c(=O)c4ccccc4n23)cc1OC
COc1ccc(Br)cc1C1C2C=CCC(C)C2C(=O)N1Cc1ccccc1 (stereo not given)
Cc1ccc(S(=O)(=O)CCC(=O)OCC(=O)N(C)C2CCS(=O)(=O)C2)cc1 (stereo not given)
CC(=O)N1CCCc2ccc(NS(=O)(=O)c3ccc(F)cc3F)cc21
CCc1nnc(SCc2c(F)cccc2Cl)c2cc3sccc3n12
Cc1cc(C)n2ncc(C(=O)Nc3cccc(C#N)c3)c2n1 1.24% [at 28.7 µM]
COc1ccc(C2Nc3cccc(OC)c3C(=O)N2Cc2ccccc2)cc1COc1ccc(NC(C)=O)cc1 (stereo not given)
Cc1ccc(C)c(N2CCN(C(=O)C3CCC(CNS(=O)(=O)c4cccs4)CC3)CC2)c1 (stereo not given)
CN(C)c1ccc(C(=O)NCC(=O)OC(C(=O)Nc2cc(C(F)(F)F)ccc2Cl)c2ccccc2)cc1 (stereo not given)
COc1cc(OC)c2c(c1C(CCN1CCCCC1)c1ccc(N(C)C)cc1)OC(=O)CC2c1ccc(N(C)C)cc1 (stereo not given)
Cc1ccc(Cl)cc1NC(=O)Cc1ccc(-n2c(C)nc3cccnc32)cc1
COc1ccc(Cn2cc(C(=O)c3ccc(C)cc3)c(=O)c3cc(OC)c(OC)cc32)cc1
COC(=O)C(CC(C)C)NS(=O)(=O)c1cc(Br)ccc1Br (stereo not given)
O=C(OCC#CCSc1nnc(-c2ccco2)o1)c1ccc(F)cc1
C=C1CCN(Cc2ccc(OC)cc2)S(=O)(=O)c2ccccc21
COc1ccc(C2=Nn3c(nnc3-c3ccccc3O)SC2)cc1
COc1ccc(Cn2ccn(CC(=O)Nc3cc(C)ccc3C)c(=O)c2=O)cc1
CCCc1nn2c(=O)cc(COC(=O)c3ccc(NC(=O)C(C)Oc4ccccc4)cc3)nc2s1 (stereo not given)
Cn1c(=O)oc2cc(S(=O)(=O)CCC(=O)NCCc3ccc(Cl)cc3)ccc21
Cc1ccc(Cn2c(=O)n(-c3ccc(C)cc3)c(=O)c3c2c2cc(C)ccc2n3C)cc1
N#CN1CCC(NC(=O)c2ccc(F)cc2)CC1
Cc1ccc(NC(=O)c2cc3cc(C)ccc3n2C)cc1
COCCNS(=O)(=O)c1cc(-c2nn3c(C)nnc3c3ccccc23)ccc1C
CCCCS(=O)(=O)c1oc(-c2cccs2)nc1S(=O)(=O)c1ccccc1
Cc1ccc(Nc2c(-c3ccc(Cl)cc3)nc3sccn23)c(C)c1
CCCN(CCC)CCNC(=O)Cn1cnc2sc(C)c(S(=O)(=O)N3CCC(C)CC3)c2c1=O
O=c1c2ccccc2nc2sc(Nc3ccc4c(c3)OCO4)nn12
COc1cccc(NC(=O)c2ccc3nc(CCc4ccccc4)oc3c2)c1
COc1cccc(Cn2c(SCc3ccc(C(=O)N4CCC(C)CC4)cc3)nc3ccncc32)c1
CC(=O)N1c2ccccc2CC1C(=O)N1CCN(c2ccc(F)cc2)CC1 (stereo not given)
CCn1c(C)c(C)c2cc(C(=O)NCCc3cc(OC)ccc3OC)ccc21
COc1ccc(-c2ccc(C3C4C=CCCC4(C)C(=O)N3Cc3ccccc3)c(F)c2)cc1OC (stereo not given)
COc1ccc(CNC(=O)COCc2cc(-c3cccs3)on2)cc1OC
CCN(Cc1ccccc1)C(=O)c1cn(-c2cccc(OC)c2)c(=O)c2ccccc12
COc1ccccc1Cc1nc2ccccc2nc1SCC(=O)N1CCCc2ccccc21
CC1CCC2(CC1)N=C(c1ccccc1)C(=O)N2CC(=O)Nc1ccc(F)c(Cl)c1 (stereo not given)
C=C1CCN(C(CC(C)C)C(=O)NCc2cc(OC)c(OC)c(OC)c2)S(=O)(=O)c2ccccc21 (stereo not given)
COc1ccc(CNC(=O)c2ccc3c(c2)nc2n3CCOC2)c(OC)c1
CCCCN(CC)CCCNC(=O)Cn1ncc2c([nH]c3ccc(C)cc32)c1=O
CC(=O)Nc1ccc(S(=O)(=O)N2N=NC3C2C2CC4C3(CN(C(=O)OC(C)(C)C)S4(=O)=O)O2)cc1 (stereo not given)
COc1ccc(C(=O)N(Cc2ccccc2)Cc2ccc(OC)c(COc3ccc(NC(C)=O)cc3)c2)c(O)c1
C#CCOc1ccc(C2CC(=O)Nc3c2c(C)nn3-c2nc(C)cc(C)n2)cc1 (stereo not given)
COc1ccc(-c2onc(C)c2C)cc1S(=O)(=O)NCc1cccs1
Cc1cccc(CNC(=O)c2cnc3sc(N4CCCCC4)nn3c2=O)c1
Cc1ccc2sc(N(Cc3cccnc3)C(=O)C3COc4ccccc4O3)nc2c1C (stereo not given)
O=C(COc1ccccc1F)Nc1ccc(C(=O)OCc2cc(=O)n3nc(C4CC4)sc3n2)cc1
N#Cc1ccc(OC2=NS(=O)(=O)c3ccccc32)cc1
O=C(NCc1nnc(C(=O)Nc2ccc(C(F)(F)F)cc2Cl)o1)c1ccccc1
O=C(CN1c2ccccc2S(=O)(=O)c2ccccc21)Nc1cccc(C(F)(F)F)c1
CCC(=O)Nc1ccccc1-c1nc2ccccc2n(CC(=O)Nc2ccc(C)c(C)c2)c1=O
CCOC(=O)c1c(N)n(-c2cccc(C)c2C)c2nc3ccccc3nc12
